Test [1] is described as follows: Quantitative High-Throughput drug screen in 47 multiple myeloma cell lines against the NCATS MIPE library collection: H1112_PLB cell viability assay (AID 1918967; note: nearly all actives have a fitted effect of over 30% in size). The method in brief: (§1)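 Relative luminescence from CellTiter-Glo served as the viability signal, referenced to DMSO-treated (100%) and cell-free medium (0%) controls. Treatment lasted 48 hours at 37C with 500 cells per well.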

Test [2] in a line: Quantitative High-Throughput drug screen in 47 multiple myeloma cell lines against the NCATS MIPE library collection: Karpas25_ECACC cell viability assay (AID 1918968; note: nearly all actives have a fitted effect of over 35% in size). Summed up:
as §1

A short description of test [3]: Quantitative High-Throughput drug screen in 47 multiple myeloma cell lines against the NCATS MIPE library collection: KMS27_JCRB cell viability assay (AID 1918970). Note: nearly all actives have a fitted effect of over 30% in size. Summed up: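 Each line is seeded at 500 cells per well and treated with library compounds for 48 hours under 37 °C, 5% CO2. CellTiter-Glo is then added for 5 min at room temperature before median relative luminescence is recorded.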

The nature of test [4]: Quantitative High-Throughput drug screen in 47 multiple myeloma cell lines against the NCATS MIPE library collection: KMS26_JCRB cell viability assay (AID 1918975). Note: nearly all actives have a fitted effect of over 45% in size. The method in brief: (§2)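 Steps: seed 500 cells per well; pin-transfer MIPE 4.0 library; incubate 48 h at 37C, 5% CO2, humidified; add CellTiter-Glo, 5 min room temperature; read luminescence.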
Test [5] can be described thus: Quantitative High-Throughput drug screen in 47 multiple myeloma cell lines against the NCATS MIPE library collection: MMM1_PLB cell viability assay (AID 1918976). Note: nearly all actives have a fitted effect of over 35% in size. Summed up:
(§3)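 Myeloma cells (500/well) treated with MIPE 4.0 compounds for 48 h at 37 °C, 5% CO2. Viability read as ATP via CellTiter-Glo luminescence after 5 min at RT; DMSO-only wells = 100%, media-only = 0% viability.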

The nature of test [6]: Quantitative High-Throughput drug screen in 47 multiple myeloma cell lines against the NCATS MIPE library collection: MOLP8_DSMZ cell viability assay (AID 1918977). Note: nearly all actives have a fitted effect of over 45% in size. The method in brief: as §3
Test [7] can be described thus: Quantitative High-Throughput drug screen in 47 multiple myeloma cell lines against the NCATS MIPE library collection: NCIH929_DSMZ cell viability assay (AID 1918978). Note: nearly all actives have a fitted effect of over 35% in size. The method in brief:
as §3

Test [8] in a line: Quantitative High-Throughput drug screen in 47 multiple myeloma cell lines against the NCATS MIPE library collection: MM1S_ATCC cell viability assay (AID 1918980). Note: nearly all actives have a fitted effect of over 45% in size. Summed up:
as §3

A short description of test [9]: Quantitative High-Throughput drug screen in 47 multiple myeloma cell lines against the NCATS MIPE library collection: MM1R_ATCC cell viability assay (AID 1918981). Note: nearly all actives have a fitted effect of over 35% in size. The method in brief: as §3
Test [10] is described as follows: Quantitative High-Throughput drug screen in 47 multiple myeloma cell lines against the NCATS MIPE library collection: KMS28PE_JCRB cell viability assay (AID 1918983). Note: nearly all actives have a fitted effect of over 35% in size. Summed up:
as §3

The nature of test [11]: Quantitative High-Throughput drug screen in 47 multiple myeloma cell lines against the NCATS MIPE library collection: OCIMY7_PLB cell viability assay (AID 1918987). Note: nearly all actives have a fitted effect of over 65% in size. Summed up: as §3
Test [12] is described as follows: Quantitative High-Throughput drug screen in 47 multiple myeloma cell lines against the NCATS MIPE library collection: KMS12BM_JCRB cell viability assay (AID 1918971). Note: nearly all actives have a fitted effect of over 35% in size. Summed up: as §2
The nature of test [13]: Quantitative High-Throughput drug screen in 47 multiple myeloma cell lines against the NCATS MIPE library collection: OCIMY1_PLB cell viability assay (AID 1918979). Note: nearly all actives have a fitted effect of over 35% in size. The method in brief: as §3
The nature of test [14]: Quantitative High-Throughput drug screen in 47 multiple myeloma cell lines against the NCATS MIPE library collection: KMS12PE_JCRB cell viability assay (AID 1918972). Note: nearly all actives have a fitted effect of over 30% in size. Summed up: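 Myeloma cells (500 per well) were exposed to MIPE 4.0 compounds by pin transfer and incubated 48 hours at 37C, 5% CO2. Viability was read as ATP by CellTiter-Glo luminescence, normalised to DMSO (100%) and media-only (0%) wells.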

The nature of test [15]: Quantitative High-Throughput drug screen in 47 multiple myeloma cell lines against the NCATS MIPE library collection: LP1_DSMZ cell viability assay (AID 1918982). Note: nearly all actives have a fitted effect of over 35% in size. Summed up:
as §3

Test [16] in a line: Quantitative High-Throughput drug screen in 47 multiple myeloma cell lines against the NCATS MIPE library collection: L363_DSMZ cell viability assay (AID 1918984). Note: nearly all actives have a fitted effect of over 40% in size. Summed up:
as §3

Test [17] can be described thus: Quantitative High-Throughput drug screen in 47 multiple myeloma cell lines against the NCATS MIPE library collection: KMS21BM_JCRB cell viability assay (AID 1918974). Particulars: ATP luminescence, 48 h; viability: at 45.8 µM (top of the series) unless noted. Summed up:
as §1

Test [18] is described as follows: Quantitative High-Throughput drug screen in 47 multiple myeloma cell lines against the NCATS MIPE library collection: KMS20_JCRB cell viability assay (AID 1918973). Note: nearly all actives have a fitted effect of over 45% in size. Summed up:
as §1

The nature of test [19]: Quantitative High-Throughput drug screen in 47 multiple myeloma cell lines against the NCATS MIPE library collection: KMS34_JCRB cell viability assay (AID 1918985). Note: nearly all actives have a fitted effect of over 40% in size. Summed up: as §3
Test [20] in a line: Quantitative High-Throughput drug screen in 47 multiple myeloma cell lines against the NCATS MIPE library collection: OCIMY5_PLB cell viability assay (AID 1918988). Note: nearly all actives have a fitted effect of over 65% in size. Summed up: as §3

The structures appear in SMILES notation. Results filed as inconclusive are left out. Activity calls are given as the source filed them. Calls come from the whole dose curve; as a rule, active = well fitted curve in the direction sought with a large enough effect; inconclusive = small, poorly fitted or top-dose-only effect, or another doubt; inactive = no such curve, though single readings can be large; an effect the other way counts as inactive or inconclusive.

The term viability denotes a read-out of living cells in per cent, often relative to untreated cells.
Potency is the fitted concentration of half-maximal effect.

With `COc1ccc2c3n(c(=NC(=O)c4cccnc4)nc2c1OC)CCN3`, the Potency in test [1] was 4.69 µM (active); in [2], 5.9 µM (active); in test [3] it was 11.8 µM (active); in test [4] it was 11.8 µM (active); in [5], 4.69 µM (active); in test [6], 2.64 µM (active). For the same compound, the Potency was 1.87 µM (active) in test [7]; 2.64 µM (active) in test [8]; 5.9 µM (active) in test [9]; 5.9 µM (active) in test [10]; 0.0743 µM (active) in test [11].
For the compound `CCn1c(-c2nonc2N)nc2c(C#CC(C)(C)O)ncc(OC[C@H]3CCCNC3)c21`, the Potency in test [1] was 14.8 µM (active); in test [2], 1.18 µM (active); in test [3], 0.418 µM (active); in [12] it was 14.8 µM (active); in test [7] it was 0.0209 µM (active); in test [13] it was 4.18 µM (active). Also, the Potency in test [8] is 0.0264 µM (active); in [9], 0.0418 µM (active); in test [10], 0.296 µM (active); in test [11] it was 8.33 µM (active).
Consider `Cc1ccccc1C(OCCN(C)C)c1ccccc1` (stereo unspecified), for which the Potency result in test [1], in test [2], in [3], in [14], in test [6] and in [7] was “inactive” throughout. Also, the Potency entry in test [13], in [8], in [9], in test [15] and in [16] was “inactive” throughout.
For `C[C@H](NC(=O)Cc1cc(F)cc(F)c1)C(=O)N[C@@H]1C(=O)N(C)c2ccccc2-c2ccccc21`, the Potency in test [1] was 5.9 µM (active); in test [2], 5.26 µM (active); in test [7], 4.69 µM (active); in test [8] it was 9.35 µM (active). Besides, the Potency result in test [12], in test [15] and in test [10] was “inactive” in each case. In [17], the viability was 138% (active).
As for `Cc1c(CCOc2ccc(C(=O)O)cc2)c2cc(Cl)ccc2n1C(c1ccccc1)c1ccccc1`, the Potency result in test [1], in test [14], in test [18], in test [7], in [13] and in test [11] was “inactive” in each case. The Potency in [2] was 20.9 µM (active); in [12], 16.6 µM (active); in test [5], 14.8 µM (active); in test [8], 9.35 µM (active); in test [9], 11.8 µM (active); in [10], 23.5 µM (active).
`COc1ccccc1-c1cccc(-c2c(O)c3cc(C#N)c(Cl)cc3[nH]c2=O)c1`: the Potency entry in [1], in test [18], in test [4], in test [6], in [13] and in test [8] was “inactive” in each case. Moreover, the Potency result in test [9], in [10] and in test [19] was “inactive” in each case. The values for the Potency in test [3] and in test [14] were 42.9 µM (active) and 48.1 µM (active), respectively. For the same compound, the viability in [17] is 162% [at 92.2 µM] (active).
In the case of `C[C@]12CC[C@H](O)CC1=CC[C@@H]1[C@H]2CC[C@]2(C)C(c3cccnc3)=CC[C@H]12`, the Potency entry in test [1], in [3], in [12], in [14], in test [18] and in [4] was “inactive” throughout. Further, the Potency result in [13], in [9], in test [15], in test [10], in [16] and in [19] was “inactive” throughout.
Turning to `COc1cc2nccc(Oc3ccc(NC(=O)NC4CC4)c(Cl)c3)c2cc1C(N)=O`, the Potency in test [1] is 2.96 µM (active); in test [3] it was 3.32 µM (active); in test [12] it was 5.9 µM (active); in test [14] it was 0.833 µM (active); in [18], 13.2 µM (active); in [4], 23.5 µM (active). The Potency is 13.2 µM (active) in [6]; 16.6 µM (active) in [7]; 20.9 µM (active) in test [13]; 0.264 µM (active) in [8]; 1.18 µM (active) in test [9]; 20.9 µM (active) in test [15]. The Potency in test [10] is 13.2 µM (active); in [19], 18.7 µM (active); in [20], 3.32 µM (active). The Potency result in test [16] is “inactive”.
For `Oc1ccc(C2CNCCc3c2cc(O)c(O)c3Cl)cc1` (stereo unspecified), the Potency entry in [1], in [14], in test [18], in test [6], in test [13] and in [9] was “inactive” in each case. The Potency entry in [15] and in test [10] was “inactive” throughout. Further, the Potency in test [2] is 5.9 µM (active); in test [17] it was 18.7 µM (active); in test [4], 1.32 µM (active); in test [7], 16.6 µM (active); in test [8], 3.32 µM (active); in [19], 14.8 µM (active). Also, the Potency in test [20] is 16.6 µM (active).
Turning to `Cn1cnc2c(F)c(Nc3ccc(Br)cc3Cl)c(C(=O)NOCCO)cc21`, the Potency was 0.662 µM (active) in [1]; 0.469 µM (active) in test [3]; 3.32 µM (active) in test [14]; 0.0935 µM (active) in [18]; 0.105 µM (active) in test [17]; 7.43 µM (active) in test [4]. Further, the Potency in test [7] was 0.105 µM (active); in test [8] it was 7.43 µM (active); in test [9], 18.7 µM (active); in test [10], 9.35 µM (active); in [16], 0.833 µM (active); in test [11], 0.0469 µM (active). Moreover, in test [13], the Potency entry is “inactive”.
On to `O=C1CCC(N2C(=O)c3ccccc3C2=O)C(=O)N1` (stereo unspecified), for which the Potency result in test [1], in test [3], in [14], in [7], in [13] and in test [15] was “inactive” throughout. Further, the values for the Potency in test [12] and in test [5] were 18.7 µM (active) and 2.96 µM (active), respectively.
Consider `Cc1[nH]c(=O)c(C#N)cc1-c1ccc2nccn2c1`, for which the Potency entry in test [1], in [2], in [14], in test [4], in test [7] and in test [10] was “inactive” in each case. Besides, in test [11], the Potency result is “inactive”.
As to `S=C(NCc1ccc2c(c1)OCO2)N1CCN(c2ncnc3c2oc2ccccc23)CC1`, the Potency in test [1] was 0.605 µM (active); in test [3], 4.29 µM (active); in test [12] it was 1.91 µM (active); in test [14] it was 1.52 µM (active); in [17], 1.21 µM (active); in [7], 4.81 µM (active). In addition, the Potency in [13] was 42.9 µM (active); in test [8], 3.82 µM (active); in test [15] it was 2.7 µM (active); in test [10], 6.05 µM (active); in test [16], 0.605 µM (active); in test [11] it was 4.29 µM (active). In addition, the Potency in [20] is 9.59 µM (active). For the same compound, in [19], the Potency result was “inactive”.
In the case of `NC[C@H](O)c1ccc(O)c(O)c1`, the Potency entry in test [1], in [3], in test [14], in test [7], in test [13] and in test [15] was “inactive” throughout. The Potency entry in test [19] is “inactive”. The Potency in test [12] was 20.9 µM (active); in test [5], 23.5 µM (active); in [8], 23.5 µM (active); in [9], 5.9 µM (active); in test [20] it was 1.32 µM (active).
On to `CC(C)(C)NCC(O)c1ccc(O)c(CO)c1` (stereo unspecified), for which the Potency entry in test [1], in test [14], in test [18], in [17], in test [7] and in test [15] was “inactive” each time. The Potency is 0.0418 µM (active) in test [2], 0.059 µM (active) in [8], 0.0264 µM (active) in test [9] and 0.0148 µM (active) in test [20].

The record behind these values is PubChem BioAssay (NCATS).
